The list is not random: actives were taken first. Their share in the collection is about 7.1%.
Lassa entry = inhibitors of Lassa virus binding or entry into cells; hit rate 4.1% among 18,000; Lassa virus pseudotyped entry inhibition, cell-based qHTS; Potency, µM (doses to about 49.2 µM), for inactives: at the highest dose activity change, negative = inhibition, usual class: inhibitors; AID 720533
MARV entry inh = blocks Marburg virus binding or cell entry. Potency, µM (titrated, usually from 49.2 µM), inactives show at the top dose activity change, negative = inhibition, usual class: inhibitors. Marburg virus pseudotype entry/binding inhibition, cell-based. hit rate 6.5% among 18,000. AID 720532
The depositor's hits bear a star; ? = inconclusive; nt = no result given; ! = a repeat was not active; [ ] = remark or other dose. Calls come from the whole dose curve; tested in HEK293 cells. % is set by controls: 0 for no effect and ±100 for the full control effect; potency is the fitted concentration of half-maximal effect.

SMILES | Lassa entry | MARV entry inh
CC(C)=CCCC(C)=CCN1C(=O)[C@@]2(CC(C)=CC[C@@H](C)O2)c2c(Br)cccc21 | -19%[8.59 µM] | 0%[8.59 µM]
CCN1C(N(C)CCc2ccc(Br)cc2)=NC(c2ccccc2)C(C(=O)OC)=C1C (configuration not stated) | 0%[8.59 µM] | ?
COc1ccccc1C=CC1=CC2(C)CC1(C)C(c1ccccc1OC)CC2=O (configuration not stated) | 6%[8.59 µM] | -29%[8.59 µM]
CC(C)C[C@H](NC(=O)[C@H](Cc1ccccc1)NC(=O)c1cnccn1)B(O)O | 2.8µM* | 3.5µM*
COc1cc2ncnc(Nc3ccc(Cl)cc3F)c2cc1OC | 0% | -4%
O=C(Nc1cc(C(F)(F)F)cc(C(F)(F)F)c1)c1cc(Cl)ccc1O | 1.1µM* | 1µM*
CC[C@@H](C)[C@H](N)C(=O)O | -3% | 4%
CSc1ccc2c(c1)N(CCC1CCCCN1C)c1ccccc1S2 (configuration not stated) | 22µM* | 7.9µM*
CS(=O)(=O)CCN(CC#N)Cc1ccc(-c2ccc3ncnc(Nc4ccc(OCc5cccc(F)c5)c(Cl)c4)c3c2)o1 | 21% | -10%
CCn1c(-c2nonc2N)nc2cncc(C(=O)N3CCNCC3)c21 | -55% | 5%
CN1C[C@H](CNC(=O)OCc2ccccc2)C[C@H]2c3cccc4c3c(cn4C)C[C@@H]21 | ? | 10µM*
C[C@@H]1N[S+](=O)([O-])c2cccc(Cl)c2O[C@H]1c1ccccc1 | ? | 33%
Cc1cccc(CNc2ccnc(-c3ccccc3CN(C)C)n2)c1 | ? | 11µM*
CC(C)(C)OC(=O)N1CCC[C@@H]1C(O)(c1ccccc1)c1ccccc1 | 0%[8.59 µM] | -13%[8.59 µM]
CC(C)N1C(=O)[C@@H]2CSCCS(=O)(=O)N2C1=O | 7% | 17%
Nc1nc2c(ncn2[C@@H]2O[C@H](CO)[C@@H](O)[C@H]2O)c(=O)[nH]1 | -17% | 7%
N#CC(C#N)=NNc1ccc(OC(F)(F)F)cc1 | 1.3µM* | 3.2µM*
C[C@@H]1CN(CCCn2c3ccccc3c3ccccc32)C[C@H](C)N1 | 18µM* | 7.9µM*
C[C@H]1O[C@@H](O[C@H]2CC[C@@]3(C)[C@H](CC[C@@H]4[C@@H]3C[C@@H](O)[C@]3(C)[C@@H](C5=CC(=O)OC5)CC[C@]43O)C2)C[C@H](O)[C@@H]1O[C@H]1C[C@H](O)[C@H](O[C@H]2C[C@H](O)[C@H](O[C@@H]3O[C@H](CO)[C@@H](O)[C@H](O)[C@H]3O)[C@@H](C)O2)[C@@H](C)O1 | 0.35µM* | 0.28µM*
COC(=O)c1ccc(O)cc1 | -7% | 3%
O=c1c2ccccc2oc2cc(O)c(C3COCC(CO)C(O)C(O)C3O)c(O)c12 (configuration not stated) | -7% | 14µM*
CS(=O)(=O)CCNCc1coc(-c2ccc3ncnc(Nc4ccc(OCc5ccccc5)cc4)c3c2)c1 | -69% | ?
C[C@@H]1[C@@H]2Cc3ccc(O)cc3[C@@]1(C)CCN2CC1CC1 | -9% | -14%
Cc1ccccc1 | -4% | -1%
CC(=O)OC[C@H]1O[C@@H](ON=C2C[C@@H](O)[C@@H](O)[C@@H]3[C@H]4C(=O)N(Cc5ccccc5)C(=O)[C@@H]4CC[C@@H]23)[C@H](OC(C)=O)[C@@H](OC(C)=O)[C@H]1OC(C)=O | 21%[8.59 µM] | -9%[8.59 µM]
SMILES | Lassa entry | MARV entry inh
CC(=O)OC1CC2C(C)(C)C(O)CC[C@@]2(C)C2CC[C@@]3(C)C(c4ccoc4)OC(=O)C4O[C@@]43[C@]12C (some centres not stated) | ? | 13µM*
CC12C=C(C=Cc3ccccc3)C(C)(C1)C(c1ccccc1)CC2=O (configuration not stated) | -11%[8.59 µM] | -4%[8.59 µM]
c1ccc2sc(N3CCN(Cc4ccc5c(c4)OCO5)CC3)nc2c1 | 34% | 8%
CC(C)Nc1ccc(Nc2ccccc2)cc1 | ? | 28µM*
C[C@@H]1C(c2ccccc2)=CC(=O)c2nc3ccccc3cc2[C@@H]1C(=O)N1CCCC1 | -3%[8.59 µM] | -10%[8.59 µM]
C[C@@H](COc1ccccc1)N(CCCl)Cc1ccccc1 | 20%[17.8 µM] | -28%[17.8 µM]
Nc1nc(Cl)c2ncn(C3OC(CO)C(O)C3O)c2n1 (configuration not stated) | 5% | 19%
Nc1nc(Cl)nc2c1ncn2[C@@H]1O[C@H](CO)[C@@H](O)[C@@H]1F | ? | 2.5µM*
CCC1(C2CCN(Cc3cc4ccccc4o3)CC2)NC(=O)N(CC2COc3ccccc3O2)C1=O (configuration not stated) | -30% | 32µM*
NCCc1cnc[nH]1 | 0% | 1%
CCN1C(N(C)CCc2c[nH]c3ccccc23)=NC(c2cccc(C(F)(F)F)c2)C(C(=O)OC)=C1C (configuration not stated) | -23%[8.59 µM] | ?
CC1=CC[C@@H](COc2ccccc2)O[C@@]2(C1)C(=O)N(Cc1ccccc1C(F)(F)F)c1cccc(Br)c12 | 18%[8.59 µM] | -7%[8.59 µM]
CC1=C(/C=C/C(C)=C/C=C/C(C)=C/C=C/C=C(C)/C=C/C=C(C)/C=C/C(=O)[C@]2(C)CC(O)CC2(C)C)C(C)(C)CC(O)C1 (some centres not stated) | 6% | 8%
CC1=C[C@@H](COCc2ccccc2)O[C@@]2(C1)C(=O)N(CC1CC1)c1ccccc12 | -24%[8.59 µM] | 1%[8.59 µM]
CC(CN1c2ccccc2Sc2ccccc21)N(C)C (configuration not stated) | 32µM*! | 13µM*
O=C(O)c1ccccc1-c1c2ccc(=O)cc-2oc2cc(O)ccc12 | 11% | -4%
CN(C)Cc1ccccc1-c1ccc2ncnc(NC3CCNCC3)c2c1 | 7% | 7.1µM*
CCCC=CC1C(=O)[C@@H]2O[C@H]2C2(OCC(CC)(CC)CO2)C1CO (some centres not stated) | 0%[8.59 µM] | -11%[8.59 µM]
COc1cccc([C@H]2Oc3ccc(OC)cc3C(=NO[C@H](C)c3cn([C@H](CO)Cc4ccccc4)nn3)[C@H]2O)c1 | 8%[8.59 µM] | 41%[8.59 µM]
COc1ccc(CNC(=O)/C=C\c2ccc3[nH]cc(CCN(C)C)c3c2)cc1 | -23% | 22µM*
C[C@H]1COc2cc(F)ccc2S(=O)(=O)N1 | -11% | ?
COc1ccc2c(c1)OC(C)(C)C(c1ccccc1)C2c1ccc(OCCN2CCCC2)cc1 (configuration not stated) | ? | 4.5µM*
CCN(CC)CCOc1ccc2c(c1)C(=O)c1cc(OCCN(CC)CC)ccc1-2 | ? | 6.3µM*
Nc1nc2c(ncn2[C@@H]2O[C@H](COP(=O)(O)OP(=O)(O)O)[C@@H](O)[C@H]2O)c(=O)[nH]1 | 22% | 15%
OC(C#CCN1CCCC1)(c1ccccc1)c1ccccc1 | -4% | -10%
